From PubChem BioAssay (Tox21)
Inconclusive results are not listed. Activity calls are given as the source filed them. Unless noted, calls come from the whole dose curve; as a rule, active = well fitted curve in the direction sought with a large enough effect in the repeat runs; inconclusive = weak or mixed curves; inactive = no such curve, though single readings can be large; an effect the other way counts as inactive or inconclusive.

Experiments:
[1] = A CellTox Green Cytotoxicity Assay to monitor cytotoxicity in HEK293 cells - 32 hour (AID 1224881); note: nearly all actives have a fitted effect of over 40% in size
Outline: (§1)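 Homogeneous no-lysis format: HEK293 cell suspension mixed with CellTox Green reagent, seeded, incubated 5 h at 37 C/5% CO2, then dosed by pintool with compound in DMSO.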

[2] = A CellTox Green Cytotoxicity Assay to monitor cytotoxicity in HepG2 cells - 0 hour (AID 1224882); note: nearly all actives have a fitted effect of over 35% in size
Outline: (§2)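 Fluorescent DNA-binding dye, 600 HepG2 cells/well, 5 h preincubation then compound in DMSO; same plates read at 0–40 h, 37 C.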

[3] = A CellTox Green Cytotoxicity Assay to monitor cytotoxicity in HepG2 cells - 32 hour (AID 1224883); note: nearly all actives have a fitted effect of over 50% in size
Outline: as §2

[4] = A CellTox Green Cytotoxicity Assay to monitor cytotoxicity in HEK293 cells - 8 hour (AID 1224884); note: nearly all actives have a fitted effect of over 35% in size
Outline: as §1

[5] = qHTS RealTime-Glo MT Cell Viability Assay in HepG2 cells - 16 hour (AID 1224885); note: nearly all actives have a fitted effect of over 50% in size
Outline: (§3)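 Compound treatment began 5 h after plating HepG2 cells (600/well) with NanoLuc luciferase and prosubstrate. Plates stayed at 37 C for 40 h; luminescence was captured at six time points, 0 h through 40 h.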

[6] = qHTS RealTime-Glo MT Cell Viability Assay in HEK293 cells - 24 hour (AID 1224886); note: top concentration of the series differs between compounds; nearly all actives have a fitted effect of over 50% in size
Outline: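 Quantitative high-throughput screen of the Tox21 10K library in HEK293: cells and RealTime-Glo reagents plated together, compound added at 5 h, luminescence monitored through 40 h at 37 C.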

[7] = qHTS RealTime-Glo MT Cell Viability Assay in HEK293 cells - 8 hour (AID 1224887); note: top concentration of the series differs between compounds; nearly all actives have a fitted effect of over 50% in size
Outline: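 Measured as luminescence from the same continuously cultured HEK293 wells at successive time points (0, 8, 16, 24, 32, 40 h) after compound addition. Reagent present from seeding; dosing at 5 h; incubation 37 C.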

[8] = A CellTox Green Cytotoxicity Assay to monitor cytotoxicity in HEK293 cells - 16 hour (AID 1224888); note: nearly all actives have a fitted effect of over 35% in size
Outline: as §1

[9] = qHTS RealTime-Glo MT Cell Viability Assay in HepG2 cells - 0 hour (AID 1224889); note: nearly all actives have a fitted effect of over 50% in size
Outline: as §3

[10] = A CellTox Green Cytotoxicity Assay to monitor cytotoxicity in HepG2 cells - 8 hour (AID 1224890); note: nearly all actives have a fitted effect of over 45% in size
Outline: as §2

[11] = qHTS assay to identify small molecule antagonists of the androgen receptor (AR) signaling pathway using the MDA cell line in the presence of 0.5 nM R1881 - cell viability counter screen (AID 1259242); note: nearly all actives have a fitted effect of over 45% in size
Outline: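 Human breast carcinoma MDA-kb2 cells, cultured without CO2, receive compounds alongside 0.5 nM (final) R1881 agonist. After 16 hr at 37C, viability is taken as live-cell protease signal.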

[12] = target: Estrogen receptor (Homo sapiens) (UniProt P03372); experiment: qHTS assay to identify small molecule antagonists of the estrogen receptor alpha (ER-alpha) signaling pathway using the BG1 cell line in the presence of 0.1 nM 17-beta-estradiol (AID 1259244); note: nearly all actives have a fitted effect of over 50% in size
Chain of Estrogen receptor (Homo sapiens) (P03372 whole entry, looked up): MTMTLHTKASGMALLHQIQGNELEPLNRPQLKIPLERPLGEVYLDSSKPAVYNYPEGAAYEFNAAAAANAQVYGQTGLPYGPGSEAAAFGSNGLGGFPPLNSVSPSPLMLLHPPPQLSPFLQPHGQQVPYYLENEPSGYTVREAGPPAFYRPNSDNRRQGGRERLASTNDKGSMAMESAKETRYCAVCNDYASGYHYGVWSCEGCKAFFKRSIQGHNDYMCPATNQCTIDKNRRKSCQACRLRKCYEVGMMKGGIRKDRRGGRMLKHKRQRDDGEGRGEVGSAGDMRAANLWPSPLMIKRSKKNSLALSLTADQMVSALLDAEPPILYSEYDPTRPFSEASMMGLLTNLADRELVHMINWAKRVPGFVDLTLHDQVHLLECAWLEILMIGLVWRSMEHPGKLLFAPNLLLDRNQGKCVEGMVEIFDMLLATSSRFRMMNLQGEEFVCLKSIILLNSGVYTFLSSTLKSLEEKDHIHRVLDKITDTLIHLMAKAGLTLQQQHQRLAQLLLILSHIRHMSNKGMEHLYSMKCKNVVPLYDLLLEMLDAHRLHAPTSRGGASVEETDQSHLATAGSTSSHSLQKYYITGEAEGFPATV
Outline: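 Seeding of stripped-serum-adapted VM7Luc4E2 cells, 24 h attachment, compound transfer, then 0.1 nM final 17beta-estradiol; after 22 h incubation, ONE-Glo reagent and luminescence reading.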

[13] = qHTS assay to identify small molecule HDAC inhibitors (AID 1259364);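 note: wild-type HCT-116 cells with endogenous class I/II HDAC activity; top concentration of the series differs between compounds; nearly all actives have a fitted effect of over 45% in size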
Outline: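 After a 2 hr compound incubation (37C, 5% CO2), HCT-116 cells seeded at 1,500/well the day before received HDAC-Glo reagent; signal read as luminescence after 30 min at room temperature.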

[14] = qHTS assay to identify small molecule HDAC inhibitors - cell viability counter screen (AID 1259365)
Outline: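 Luminescence from CellTiter-Glo, developed 30min at room temperature, reports viability of wild-type HCT-116 cells treated 2hr with compounds at 37 C and 5% CO2 after overnight plating.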

[15] = qHTS assay to identify small molecule agonists of the sonic hedgehog signaling (Shh) pathway - cell viability counter screen (AID 1259366); note: nearly all actives have a fitted effect of over 50% in size
Outline: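 Cytotoxicity counter screen run in the same wells as the Shh reporter assay. NIH/3T3 cells carrying a Gli1 response element–driven luciferase were treated with DMSO-dissolved compounds for 24hr, and live-cell protease activity was measured with CellTiter-Fluor.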

[16] = qHTS assay to identify small molecule antagonists of the sonic hedgehog signaling (Shh) pathway - cell viability counter screen (AID 1259367); note: nearly all actives have a fitted effect of over 55% in size
Outline: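 CellTiter-Fluor signal in conditioned medium-stimulated 3T3 Gli1-Luc cells, 23 hr compound exposure, 37C.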

[17] = qHTS assay to identify small molecule agonists of the sonic hedgehog signaling (Shh) pathway (AID 1259368; calls by dose curve;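 note: NIH/3T3-derived 3T3Gli1-Luc cells carrying a stable Gli1-driven firefly luciferase reporter; series mostly up to about 92 µM; nearly all actives have a fitted effect of over 15% in size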)
Outline: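 Stable NIH/3T3 Gli1-Luc reporter clone; 24 hr cpd exposure after a 4 hr settling period; luminescence endpoint.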

[18] = qHTS assay to identify small molecule antagonists of the estrogen receptor alpha (ER-alpha) signaling pathway using the BG1 cell line in the presence of 0.1 nM 17-beta-estradiol - cell viability counter screen (AID 1259241); note: nearly all actives have a fitted effect of over 40% in size
Outline: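 VM7Luc4E2, 4,000 cells/well, phenol red-free medium + 10% charcoal-stripped FBS; 24 hr plating; cpd + 0.1 nM E2 final, 22 hr 37C/5% CO2; CellTiter-Fluor 30 min, fluorescence.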

[19] = qHTS assay to identify small molecule phospholipidosis (PLD) inducers (AID 1259344; active = well fitted curve in the direction sought with a large enough effect; an effect the other way counts as inactive or inconclusive)
Outline: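 Accumulated phospholipid, stained red by LipidTOX during 24 h compound treatment of HepG2 cells at 37 C, is quantified from images as pit number and intensity, normalised per cell using Hoechst-stained nuclei.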

[20] = target: Androgen receptor (Homo sapiens) (UniProt P10275); experiment: qHTS assay to identify small molecule antagonists of the androgen receptor (AR) signaling pathway using the MDA cell line in the presence of 0.5 nM R1881 (AID 1259243); note: nearly all actives have a fitted effect of over 50% in size
Chain of Androgen receptor (Homo sapiens) (P10275 whole entry, looked up): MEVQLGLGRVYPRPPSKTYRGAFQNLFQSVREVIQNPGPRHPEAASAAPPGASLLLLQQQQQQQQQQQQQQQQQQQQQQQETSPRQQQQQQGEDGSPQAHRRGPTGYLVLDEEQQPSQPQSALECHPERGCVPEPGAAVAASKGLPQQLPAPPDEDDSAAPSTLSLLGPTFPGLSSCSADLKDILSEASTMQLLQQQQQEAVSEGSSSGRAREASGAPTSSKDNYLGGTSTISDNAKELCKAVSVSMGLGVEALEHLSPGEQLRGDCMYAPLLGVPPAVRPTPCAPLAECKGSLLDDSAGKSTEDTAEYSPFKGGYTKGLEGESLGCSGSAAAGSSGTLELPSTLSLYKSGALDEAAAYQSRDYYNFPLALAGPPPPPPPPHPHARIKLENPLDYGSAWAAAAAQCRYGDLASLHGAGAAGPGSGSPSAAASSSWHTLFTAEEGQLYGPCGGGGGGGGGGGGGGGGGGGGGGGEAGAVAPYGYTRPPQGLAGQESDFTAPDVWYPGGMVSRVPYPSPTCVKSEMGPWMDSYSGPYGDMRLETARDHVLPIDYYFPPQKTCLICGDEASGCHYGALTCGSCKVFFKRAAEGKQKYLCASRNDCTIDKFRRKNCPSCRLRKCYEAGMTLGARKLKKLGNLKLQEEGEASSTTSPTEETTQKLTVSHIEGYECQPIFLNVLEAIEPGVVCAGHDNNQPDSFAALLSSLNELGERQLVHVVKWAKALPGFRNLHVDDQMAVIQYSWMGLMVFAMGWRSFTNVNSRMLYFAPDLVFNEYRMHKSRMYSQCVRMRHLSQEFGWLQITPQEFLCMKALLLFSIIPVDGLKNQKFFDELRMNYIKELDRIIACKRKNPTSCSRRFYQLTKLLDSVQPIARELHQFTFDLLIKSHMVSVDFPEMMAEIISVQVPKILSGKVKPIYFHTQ
Outline: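 Cells: MDA-kb2 (MMTV-luc). Stimulus: 0.5 nM R1881. Time: 16 hr, 37C, no CO2. Detection: ONE-Glo luminescence after 30 min at RT.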

Measured: Potency

CCCCc1ccc2c(n1)[C@@H](c1ccc(OC)cc1C[C@H](C)C(=O)O)[C@H](C(=O)O)[C@H]2c1ccc2c(c1)OCO2
inactive: [1] | [2] | [3] | [4] | [5] | [6] | [7] | [8] | [9] | [10] | [11] | [12] | [13] | [14] | [15] | [16] | [17]

CN(C)CCCCCCN(C)C
inactive: [1] | [2] | [3] | [4] | [5] | [6] | [7] | [8] | [9] | [10] | [13] | [14] | [15] | [16] | [17]

C[C@@H]1C[C@H]2[C@@H]3C[C@H](F)C4=CC(=O)C(Cl)=C[C@]4(C)[C@@]3(F)[C@@H](O)C[C@]2(C)[C@@]1(O)C(=O)CO
inactive: [1] | [2] | [3] | [4] | [5] | [6] | [7] | [8] | [10] | [18] | [11] | [12] | [19] | [13] | [14] | [15] | [16] | [17]

CCOc1c(N2CCOCC2)cnn(C)c1=O
inactive: [1] | [2] | [3] | [4] | [5] | [6] | [7] | [8] | [10] | [18] | [11] | [20] | [12] | [13] | [14] | [15] | [16] | [17]

CC(C)C1CCC(O)CC1 (stereo not drawn)
inactive: [1] | [2] | [3] | [4] | [5] | [6] | [7] | [8] | [9] | [10] | [11] | [20] | [13] | [14] | [15] | [16] | [17]

CC/C=C\CCOC(C)OCC (stereo not drawn)
inactive: [1] | [2] | [3] | [4] | [5] | [6] | [7] | [8] | [10] | [18] | [11] | [12] | [13] | [15] | [16] | [17]

CC(C(=O)O)c1cccc(Oc2ccccc2)c1 (stereo not drawn)
inactive: [1] | [2] | [3] | [4] | [5] | [6] | [7] | [8] | [9] | [10] | [11] | [19] | [13] | [14] | [15] | [16] | [17]
